PubChem BioAssay (NCATS)
Values joined by “and” are separate entries in the source; they are usually repeats but may differ in a detail not shown here. Equal entries are not always repeated. Results filed as inconclusive are left out. Active and inactive are the calls of the source. The call rests on the fitted dose curve; in most records, active means well fitted curve in the direction sought with a large enough effect; inconclusive means small, poorly fitted or top-dose-only effect, or another doubt; inactive means no such curve, though single readings can be large; an effect the other way counts as inactive or inconclusive.

What was measured:
[1] = qHTS for Activators of Parkin Expression: LOPAC Validation Assay (FLuc Reporter) (AID 720573;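 further: 0% = DMSO and 100% = positive control compounds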)
Method in brief: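 A neuronal cell line harbouring FLuc and NLuc reporters behind the Parkin promoter was exposed to compounds for 24 h. Firefly luciferase signal, measured after 10 min with detection reagent, was scaled to DMSO and positive-control wells.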

[2] = target: T1, Hexokinase-4 (Homo sapiens) + Glucokinase regulatory protein (Homo sapiens) (UniProt P35557+Q14397); assay: qHTS assay for inhibitors of recombinant human GCK-GKRP interaction: Diaphorase-coupled assay (AID 743205)
T1 sequence (P35557 whole entry, looked up): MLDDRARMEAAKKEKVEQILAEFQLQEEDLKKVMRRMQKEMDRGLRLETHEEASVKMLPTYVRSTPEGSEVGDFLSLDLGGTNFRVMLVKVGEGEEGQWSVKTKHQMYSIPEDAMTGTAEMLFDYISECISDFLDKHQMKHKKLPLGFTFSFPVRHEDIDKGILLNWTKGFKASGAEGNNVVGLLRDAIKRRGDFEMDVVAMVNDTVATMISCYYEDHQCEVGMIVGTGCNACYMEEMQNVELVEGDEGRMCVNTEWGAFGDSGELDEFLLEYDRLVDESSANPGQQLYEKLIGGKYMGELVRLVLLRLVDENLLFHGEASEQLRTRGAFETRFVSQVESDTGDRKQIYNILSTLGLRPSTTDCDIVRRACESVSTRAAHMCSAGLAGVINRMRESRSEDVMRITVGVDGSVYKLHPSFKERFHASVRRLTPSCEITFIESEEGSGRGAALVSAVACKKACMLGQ
T1 sequence (Q14397 whole entry, looked up): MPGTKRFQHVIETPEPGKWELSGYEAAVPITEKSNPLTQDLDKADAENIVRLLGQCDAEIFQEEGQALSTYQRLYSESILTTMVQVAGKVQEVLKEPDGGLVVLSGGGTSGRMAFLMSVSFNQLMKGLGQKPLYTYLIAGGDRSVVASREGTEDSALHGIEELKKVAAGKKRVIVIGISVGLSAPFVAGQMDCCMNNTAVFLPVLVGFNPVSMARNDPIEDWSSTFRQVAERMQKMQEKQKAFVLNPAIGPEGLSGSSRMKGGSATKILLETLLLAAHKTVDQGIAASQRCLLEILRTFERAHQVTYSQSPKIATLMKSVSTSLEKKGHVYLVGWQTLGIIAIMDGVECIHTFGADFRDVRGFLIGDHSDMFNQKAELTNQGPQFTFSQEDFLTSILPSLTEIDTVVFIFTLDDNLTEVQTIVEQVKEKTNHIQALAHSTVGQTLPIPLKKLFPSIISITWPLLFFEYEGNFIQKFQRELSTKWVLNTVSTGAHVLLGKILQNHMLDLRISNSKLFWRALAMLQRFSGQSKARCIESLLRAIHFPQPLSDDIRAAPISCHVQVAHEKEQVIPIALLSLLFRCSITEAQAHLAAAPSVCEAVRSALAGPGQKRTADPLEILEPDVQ
Method in brief: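 Inhibitors of the GCK–GKRP complex relieve GKRP suppression of GCK, detected through a G6PDH–diaphorase cascade reducing resazurin. Human GST-GCK and FLAG-GKRP are used at 10 nM with 5 mM glucose and 0.4 mM ATP.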

[3] = target: T1, Hexokinase-4 (Homo sapiens) + Glucokinase regulatory protein (Homo sapiens); assay: qHTS assay for inhibitors of recombinant human GCK-GKRP interaction: ADP-Glo assay (AID 743206);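 further: plate controls were DMSO plus enzyme for no effect and no enzyme for full effect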
Method in brief: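 GST-GCK and FLAG-GKRP (15 nM each in the dispensed mix, with 2 uM S6P) react with 0.4 mM ATP and 5 mM glucose (final) in Hepes pH 7.6 for 60 min at room temperature. ADP is measured by ADP-Glo luminescence.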

[4] = target: T1, Hexokinase-4 (Homo sapiens) + Glucokinase regulatory protein (Homo sapiens); assay: qHTS assay for inhibitors of recombinant human GCK-GKRP interaction: HTRF assay (AID 743207);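 further: 0% = DMSO with GCK present and -100% = DMSO wells lacking GCK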
Method in brief: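 Steps: dispense GCK–GKRP complex (5 nM each, GST- and FLAG-tagged) with 2 uM S6P; pin in compounds; add XL665/Eu-cryptate-labelled antibodies; incubate 60 min at room temperature; read time-resolved FRET at 665 and 615 nm.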

[5] = qHTS Assay for Identifying Gametocytocidal Compounds (AID 743244); further: potency means the concentration at half of the fitted maximal effect;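 on max response: on the % scale 0 is the no-effect control and ±100 the full control effect; actives lower the fluorescent signal which means gametocytes are killed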; conditions: P. falciparum 3D7 stage III-V gametocytes, alamarBlue, 72 h; max response: active compounds read low
Method in brief: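 P. falciparum 3D7 stage III–V gametocytes (20,000 cells/well) were exposed to compounds for 72 h at 37 °C, 5% CO2. AlamarBlue was then added for 24 h; decreased resorufin fluorescence (Ex 525/Em 598 nm) indicated loss of viability.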

CCCCCCCCCCCCCCCCCC(=O)NCC(COP(=O)([O-])OCC[N+](C)(C)C)OCC (stereo not given)
inactive: Potency [1] | outcome [2] | Potency [3]

COc1cccc(OC)c1OCCNCC1COc2ccccc2O1 (stereo not given)
inactive: Potency [1] | outcome [2] | Potency [3] | Potency [4] | max response [5] 16.7%

Fc1ccc(C(OCCCc2cnc[nH]2)c2ccc(F)cc2)cc1
inactive: Potency [1] | outcome [2] | Potency [3] | Potency [4]

COc1ccc(/C=C/C(=O)Nc2ccccc2C(=O)O)cc1OC
inactive: Potency [1] | outcome [2] | Potency [3] | Potency [4] | max response [5] 46% and -4.4%

CCNC(=O)[C@H]1O[C@@H](n2cnc3c(N)nc(NCCc4ccc(CCC(=O)O)cc4)nc32)[C@H](O)[C@@H]1O
inactive: Potency [1] | outcome [2] | Potency [3] | Potency [4] | max response [5] -4.57%

O=P(O)(O)C(Cl)(Cl)P(=O)(O)O
inactive: Potency [1] | outcome [2] | Potency [3] | Potency [4]

CN(C)c1nc2c(Br)c(Br)c(Br)c(Br)c2[nH]1
inactive: Potency [1] | outcome [2] | Potency [3] | Potency [4] | max response [5] 21.9%

CCCCCCCCCCCCCCCC(=O)NCC(COP(=O)([O-])OCC[N+](C)(C)C)OCC (stereo not given)
inactive: Potency [1] | outcome [2] | Potency [3] | Potency [4] | max response [5] 1.33%

NC[C@H]1O[C@@H](n2cnc3c(N)ncnc32)[C@H](O)[C@@H]1O
inactive: Potency [1] | outcome [2] | Potency [3] | Potency [4] | max response [5] -2.15%

CCCCCCCCCCCCCCCCCC(=O)OC(CC(=O)O)C[N+](C)(C)C (stereo not given)
inactive: Potency [1] | outcome [2] | Potency [3] | Potency [4] | max response [5] -2.89%

O=C(O)CC1CCCc2ccccc2C1O (stereo not given)
inactive: Potency [1] | outcome [2] | Potency [3] | Potency [4] | max response [5] 12.4%

C#C[C@]1(O)CC[C@H]2[C@@H]3CCC4=Cc5oncc5CC4(C)[C@H]3CCC21C (stereo not given in full)
inactive: Potency [1] | outcome [2] | Potency [3] | Potency [4]

COc1ccccc1N1CCN(CCN(C(=O)c2ccc(I)cc2)c2ccccn2)CC1
inactive: Potency [1] | outcome [2] | Potency [3] | Potency [4]

N=c1ccn2c(n1)O[C@H]1[C@H](O)[C@@H](CO)O[C@H]12
inactive: Potency [1] | outcome [2] | Potency [3] | Potency [4] | max response [5] 8.89%

CC(C)(C)c1ccc(S(=O)(=O)/C=C/C#N)cc1
inactive: Potency [1] | outcome [2] | Potency [3] | Potency [4]

O=C(CCCCCN1CCN(c2ccccc2-c2ccccc2)CC1)NC1CCCc2ccccc21 (stereo not given)
inactive: Potency [1] | outcome [2] | Potency [3] | Potency [4]

C#CCN1C(C)=C(C(=O)OC)C(c2cccc([N+](=O)[O-])c2)C(C(=O)OCC)=C1C (stereo not given)
inactive: Potency [1] | outcome [2] | Potency [3] | Potency [4]

O=C(c1cc(O)c(O)c([N+](=O)[O-])c1)c1ccccc1F
inactive: Potency [1] | outcome [2] | Potency [3] | Potency [4] | max response [5] 18.1%

O=C(O)c1cc(=O)c2c(Cl)cc(Cl)cc2[nH]1
inactive: Potency [1] | outcome [2] | Potency [3] | Potency [4] | max response [5] 14.4%

O=Nc1ccc2oc(=O)ccc2c1
inactive: Potency [1] | outcome [2] | Potency [3] | Potency [4]
active: Potency [5] 1780 nM

CNCC[C@H](Oc1ccc(C(F)(F)F)cc1)c1ccccc1
inactive: Potency [1] | outcome [2] | Potency [3] | Potency [4]

CC(=O)/C=C1\C(=O)N(C)c2ccccc21
inactive: Potency [1] | outcome [2] | Potency [3] | Potency [4] | max response [5] -11.9%

CN1C2CC(OC(=O)[C@H](CO)c3ccccc3)CC1C1OC12 (stereo not given in full)
inactive: Potency [1] | outcome [2] | Potency [3] | Potency [4]

COc1ccccc1N1CCN(CCCCNS(=O)(=O)c2cccc3c(N(C)C)cccc23)CC1
inactive: Potency [1] | outcome [2] | Potency [3] | Potency [4]

CC(C)Cc1ccc([C@H](C)C(=O)O)cc1
inactive: Potency [1] | outcome [2] | Potency [3] | Potency [4] | max response [5] -6.28% and 20.5%

Cc1cc2c(cc1Cl)N(C(=O)Nc1ccc(Oc3cccnc3C)nc1)CC2
inactive: Potency [1] | outcome [2] | Potency [3] | Potency [4]

N.N.O=C(O)C1(C(=O)O)CCC1.[Pt]
inactive: Potency [1] | outcome [2] | Potency [3] | Potency [4] | max response [5] -4.37%

CN(C)c1nc(N)c(C(=O)N=C(N)N)nc1Cl
inactive: Potency [1] | outcome [2] | Potency [3] | Potency [4] | max response [5] 11%

Nc1ncnc2c1ncn2[C@@H]1O[C@H](COP(=O)(O)CP(=O)(O)OP(=O)(O)O)[C@@H](O)[C@H]1O
inactive: Potency [1] | outcome [2] | Potency [3] | Potency [4]

CCOC(=O)C1=C(C)NC(C)=C(C(=O)OCC)C1c1c(F)c(F)c(F)c(F)c1F
inactive: Potency [1] | outcome [2] | Potency [3] | Potency [4] | max response [5] 17%

Oc1cc2c(cc1O)CN(C(=S)NCCc1ccc(Cl)cc1)CCC2
inactive: Potency [1] | outcome [2] | Potency [3] | Potency [4]

CNC(=O)[C@H]1O[C@@H](n2cnc3c(NCc4ccc(N)cc4)ncnc32)[C@H](O)[C@@H]1O
inactive: Potency [1] | outcome [2] | Potency [3] | Potency [4] | max response [5] 6.14%
